In PubChem BioAssay (NCATS):
Active and inactive are the calls of the source. How the calls were made is not given here.

How the values were obtained:
[1] = Immunotoxin (HA22) sensitization/mitigation study. Vehicle arm (PBS) (AID 1159510)
[2] = Immunotoxin (SS1P) sensitization/mitigation study. Vehicle arm (DMEM) (AID 1159513)
Potency means the concentration at half of the fitted maximal effect.

## CC(C)(C)OC(=O)Nc1ccc(-c2cc(C(=O)NCCCCCCC(=O)NO)no2)cc1
[1]
  Potency: 0.0935 µM (active)
[2]
  Potency: 1.18 µM (active)

## COc1ccc(OC)c(-c2nnc3ccc(-c4ccc(OC)c(O[C@@H]5CCOC5)c4)nn23)c1
[1]
  Potency: 8.33 µM (active)
[2]
  Potency: 8.33 µM (active)

## Cc1cc(Nc2cc(N3CCN(C)CC3)nc(C=Cc3ccccc3)n2)n[nH]1
[1]
  Potency: 1.32 µM (active)
[2]
  Potency: 0.833 µM (active)

## O=C(C=Cc1ccc(/C=C/C(=O)Nc2ccc(C3=NCCN3)cc2)cc1)Nc1ccc(C2=NCCN2)cc1
[1]
  Potency: inactive
[2]
  Potency: inactive

## CN(C)CC=CC(=O)Nc1cc2c(Nc3ccc(F)c(Cl)c3)ncnc2cc1O[C@H]1CCOC1
[1]
  Potency: 1.48 µM (active)
[2]
  Potency: 6.62 µM (active)

## CC[C@@H](C)[C@H](NC(=O)[C@H](CC1CCCCC1)NC(=O)c1ccno1)C(=O)N1CCC2(CCc3ccccc32)CC1
[1]
  Potency: inactive
[2]
  Potency: 16.6 µM (active)

## CCc1cc(Nc2nccc(-c3c(-c4ccc(OC)c(C(=O)Nc5c(F)cccc5F)c4)nc4ccccn34)n2)c(OC)cc1N1CCC(N2CCN(S(C)(=O)=O)CC2)CC1
[1]
  Potency: 3.72 µM (active)
[2]
  Potency: inactive

## CC(C)[C@H](C(=O)Nc1ccc(C(=O)NO)cc1)c1ccccc1
[1]
  Potency: 0.0418 µM (active)
[2]
  Potency: 0.132 µM (active)

## Cc1ccc(F)c(NC(=O)Nc2ccc(-c3cccc4[nH]nc(N)c34)cc2)c1
[1]
  Potency: 5.26 µM (active)
[2]
  Potency: 13.2 µM (active)

## CC(NC(=O)Cc1cc(F)cc(F)c1)C(=O)NC(C(=O)OC(C)(C)C)c1ccccc1 (stereo unspecified)
[1]
  Potency: inactive
[2]
  Potency: inactive

## CCN(c1ccccc1)c1cc(NC)[n+](C)c(C)n1
[1]
  Potency: 18.7 µM (active)
[2]
  Potency: 18.7 µM (active)

## CC(C)[C@H](CO)Nc1nc(Nc2ccc(C(=O)O)c(Cl)c2)c2ncn(C(C)C)c2n1
[1]
  Potency: inactive
[2]
  Potency: inactive

## Cc1ccc(NC(=O)c2cccc(C(C)(C)C#N)c2)cc1Nc1ccc2ncn(C)c(=O)c2c1
[1]
  Potency: 23.5 µM (active)
[2]
  Potency: 20.9 µM (active)

## COc1cc2ncnc(Nc3ccc(F)c(Cl)c3)c2cc1NC(=O)C=CCN1CCCCC1
[1]
  Potency: 9.35 µM (active)
[2]
  Potency: 18.7 µM (active)

## Nc1ccc(C(=O)c2cc3c(ccc4ccccc43)[nH]2)cc1
[1]
  Potency: 0.743 µM (active)
[2]
  Potency: 1.18 µM (active)

## CC(=O)N(C)C1(c2ccccc2)CCN(CCC[C@]2(c3ccc(Cl)c(Cl)c3)CCCN(C(=O)c3ccccc3)C2)CC1
[1]
  Potency: 13.2 µM (active)
[2]
  Potency: 18.7 µM (active)

## COc1cccc2nc(-c3cccs3)nc(NN3C(=O)C=C(C)C3=O)c12
[1]
  Potency: 0.0166 µM (active)
[2]
  Potency: 5.9 µM (active)

## CCC(=O)N[C@H]1CC[C@H](C(=O)N(C)c2ccc(-c3nc4ccccc4o3)cc2)C1
[1]
  Potency: 7.43 µM (active)
[2]
  Potency: 7.43 µM (active)
